The nature of assay [1]: yeast TOR pathway RPL19A-GFP modulators, primary screen, cell-based, S. cerevisiae, multiplex flow cytometry (AID 1862; in the data active = percent of DMSO control GFP below about 86%;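 also: lower values mimic rapamycin by blocking the RPL19A rise seen in DMSO cells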). The following applies: S. cerevisiae RPL19A-GFP strain, flow cytometry fluorescence, 3 h; at 10 µM; stronger effect = lower value.
Assay [2] in a line: modulators of MEP2-GFP levels in yeast, primary screen, S. cerevisiae, multiplex flow cytometry (AID 1867;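 active = GFP response, as percent of the DMSO control, above the screen-wide mean plus 3 SD, about 139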;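 also: median GFP channel fluorescence of barcode-gated MEP2-GFP cells measured by flow cytometry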). The conditions noted are these: S. cerevisiae MEP2-GFP strain, 3 h, at 10 µM, stronger effect = higher value, 100% means same as DMSO wells. A general note: In flow cytometry, cells or beads pass a laser one at a time.
A short description of assay [3]: modulators of CIT2-GFP expression in yeast, primary screen, S. cerevisiae, GFP fusion, multiplex flow cytometry (AID 1870;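 active = percent response above a set limit, the screen-wide mean plus 3 SD, cut at about 130% in these data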;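 also: barcoded CIT2-GFP strain pooled with four other GFP strains with rapamycin as positive control; median GFP fluorescence per well over plate mean of DMSO wells so 100% = DMSO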). The following applies: 3 h, at 10 µM, stronger effect = higher value.
Assay [4] can be described thus: modulators of LAP4-GFP expression in yeast, primary screen, S. cerevisiae, multiplex flow cytometry (AID 1873). The conditions noted are these: 3 h, at 10 µM, stronger effect = higher value.
Assay [5] is described as follows: modulators of AGP1-GFP expression in yeast TOR pathway, primary screen, cell-based, multiplex flow cytometry, S. cerevisiae (AID 1887;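 active = GFP signal above the screen-wide mean plus 3 SD, that is over about 124.5% of the solvent control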;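 also: AGP1-GFP fusion strain of S. cerevisiae within a five-strain barcoded multiplex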). The following applies: 3 h, at 10 µM, stronger effect = higher value.
The nature of assay [6]: inhibitors of CD8+ T cell-vesicle binding, pilot screen, LFA-1/ICAM-1 modulator project, MLPCN validation set, flow cytometry (AID 2523;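 active = response below a set limit, under 55% cells CD8-positive and vesicle-bound, and CD8 cells' 90th-percentile brightness under 279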;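 as to vesicle binding response: mean PE anti-B7-1 fluorescence of CD8+ cells relative to row control; 100% = QL9-loaded vesicles with DMSO vehicle in the same plate row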). The following applies: 2C mouse CD8+ T cells, at 7 µM, stronger effect = lower value; double positive events: measured here: CD8+/vesicle+ event percentage.
In assay [7] the target is Integrin beta-1 (Homo sapiens) + Integrin alpha-4 (Homo sapiens) (UniProt P13612+P05556). Briefly: inhibition of HUTS-21 binding to VLA-4, pilot screen, VLA-4 allosteric modulator project, U937 cells, HUTS-21 mAb, flow cytometry, validation set (AID 2674;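 active = inhibition above 50%, about 3 SD of the validation set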;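 also: antibody binding induced by the VLA-4 ligand LDV present at three times its Kd; 0% = LDV ligand with antibody and no compound and 100% = antibody without LDV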). The conditions noted are these: HUTS-21 LIBS mAb binding, at 6.7 µM, stronger effect = higher value, binding induced by LDV ligand.

The nature of assay [8]: superoxide lowering in aged yeast cells, pilot screen, validation compound set (AID 2706;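 active = superoxide response below 65% of plate, a cut near 3 SD across the whole screen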;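 also: yeast exposed to compound for one week at 30 degrees C before staining; 100% = mean of all compound wells on the same plate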). The conditions noted are these: S. cerevisiae aging, superoxide DHE fluorescence; at 10 µM; stronger effect = lower value.
The target in assay [9] is Beta-adrenergic receptor kinase 1 (Homo sapiens) (UniProt P25098). Briefly: GRK2 binders displacing RNA aptamer, biochemical, validation, human GRK2, bead flow cytometry (AID 488806;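 active = aptamer binding inhibition above 30%, about 3 SD of noise from non-fluorescent compounds; inactive = inhibition at or below 30%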). The following applies: bead-bound GRK2, FAM-aptamer displacement, at 10 µM, stronger effect = higher value.
For assay [10], the target named is Beta-2 adrenergic receptor (Homo sapiens) (UniProt P07550). The experiment in a line: beta2AR agonists driving receptor internalization, pilot screen, cell-based, FAP fluorogen, flow cytometry, validation set (AID 504459;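 active = percent response above 42, roughly 3 SD of non-fluorescent test compounds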;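 also: agonist-driven loss of surface beta2AR via internalization measured by FAP dye flow cytometry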). The conditions noted are these: Am2.2-beta2AR cells, FAP surface receptor flow cytometry; at 10 µM; stronger effect = higher value.
Assay [11] addresses AP-2 complex subunit beta (Homo sapiens) (UniProt P63010). The experiment in a line: inhibitors of arrestin peptide binding to AP2, pilot screen, biochemical, validation set, GST-AP2 beads, flow cytometry (AID 504541;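 active = inhibition above 54%, about 3 SD of non-fluorescent compounds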;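 also: AP2 carries R879A mutation and is captured from E. coli lysate; bead-bound FITC arrestin peptide fluorescence measuring arrestin peptide binding to AP2; 0% = DMSO wells and 100% = excess unlabeled arrestin peptide control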). The following applies: FITC arrestin peptide, at 10 µM, stronger effect = higher value, AP2 beta2 appendage fragment, R879A mutant.
The nature of assay [12]: yeast V-ATPase proton transport modulators, S. cerevisiae, pHLuorin, HTS validation (AID 504600; in the data active = response above about 15%;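 also: plate controls were DMSO for no effect and reference compound for full effect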). The following applies: S. cerevisiae pHLuorin cytosolic pH, at 10 µM, stronger effect = higher value.
Assay [13] deals with anti-desmoglein-3 scFv antibody binding to human DSG3. The experiment in a line: inhibitors of anti-DSG3 scFv binding to DSG3, pilot screen, biochemical, validation compound set, bead-based, flow cytometry (AID 588368;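 active = binding below the plate cutoff, the plate median minus 3 SD, with a reading above zero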;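 also: signal is the median channel fluorescence of bead-bound GFP antibody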). The conditions noted are these: Protein G beads, DSG3-Fc, scFv-GFP binding, at 10 µM, stronger effect = lower value.
Assay [14] in a line: inhibitors of fungal efflux pumps CDR1, CDR2, MDR1, pilot screen, validation compound set, multiplex, phenotypic (AID 588506;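 active = efflux inhibition above 0.42, the validation set average plus 4 SD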;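 also: Nile Red retained in cells so higher fluorescence means more efflux inhibition; 0 = negative control wells and 1 = enniatin B 25 µM full block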). The following applies: S. cerevisiae pump-expressing triplex, Nile Red efflux flow cytometry; at 10 µM; stronger effect = higher value; the pumps come from Candida albicans.
The target of assay [15] is ATP-binding cassette sub-family B member 6 (Homo sapiens) (UniProt Q9NP58). The experiment in a line: ABCB6 transporter inhibitors, pilot screen, K562-ABCB6 cells, flow cytometry, validation set (AID 588550;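 active = inhibition above the screen-wide mean plus 3 SD, about 51%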;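 also: 0% = DMSO wells and 100% = benzethonium chloride 70 µM positive control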). The following applies: K562-ABCB6 porphyrin accumulation, 1 h, at 10 µM, stronger effect = higher value.
Assay [16] is described as follows: promoters of myeloid differentiation in arrested cells, primary screen, cell-based, GFP/MAC1 double positive, flow cytometry, validation set (AID 588685;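 active = differentiation response of at least 50%, scaled between solvent and reference control, from cells with both markers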;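 also: compound exposure lasts four days before antibody staining and flow analysis; 0% = DMSO wells and 100% = 5 µM fulvestrant positive control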). The conditions noted are these: ER-HoxA9 marrow cells, stronger effect = higher value, normalized: vehicle 0, fulvestrant 100.

From PubChem BioAssay come the findings set out here.

Inconclusive results are not listed. Activity calls are given as the source filed them.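 The calls were made as follows, unless noted: active = GFP signal, as percent of the solvent control, above the screen mean plus 3 SD, about 149; inconclusive = no reading because the compound's own fluorescence upset strain identification; inactive = the rest.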

Sequence of Beta-adrenergic receptor kinase 1 (Homo sapiens) (P25098 whole entry, looked up): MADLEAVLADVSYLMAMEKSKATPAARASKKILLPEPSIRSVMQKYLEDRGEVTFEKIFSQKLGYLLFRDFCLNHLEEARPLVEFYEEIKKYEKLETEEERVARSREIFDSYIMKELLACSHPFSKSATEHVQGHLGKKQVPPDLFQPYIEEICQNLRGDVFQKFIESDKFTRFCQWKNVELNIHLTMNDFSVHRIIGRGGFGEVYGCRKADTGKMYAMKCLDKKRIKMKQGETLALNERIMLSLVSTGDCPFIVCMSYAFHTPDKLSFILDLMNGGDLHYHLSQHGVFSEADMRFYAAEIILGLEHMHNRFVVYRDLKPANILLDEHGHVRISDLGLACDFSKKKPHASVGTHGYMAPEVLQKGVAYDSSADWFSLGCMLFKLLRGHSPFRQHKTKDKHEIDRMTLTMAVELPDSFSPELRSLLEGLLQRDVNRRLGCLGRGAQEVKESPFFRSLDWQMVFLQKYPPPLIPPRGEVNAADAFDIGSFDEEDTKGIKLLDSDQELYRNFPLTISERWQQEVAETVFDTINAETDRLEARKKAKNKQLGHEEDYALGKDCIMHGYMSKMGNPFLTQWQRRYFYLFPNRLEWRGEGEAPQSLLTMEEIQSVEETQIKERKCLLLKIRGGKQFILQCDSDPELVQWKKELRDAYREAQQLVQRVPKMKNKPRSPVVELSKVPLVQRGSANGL
Sequence of ATP-binding cassette sub-family B member 6 (Homo sapiens) (Q9NP58 whole entry, looked up): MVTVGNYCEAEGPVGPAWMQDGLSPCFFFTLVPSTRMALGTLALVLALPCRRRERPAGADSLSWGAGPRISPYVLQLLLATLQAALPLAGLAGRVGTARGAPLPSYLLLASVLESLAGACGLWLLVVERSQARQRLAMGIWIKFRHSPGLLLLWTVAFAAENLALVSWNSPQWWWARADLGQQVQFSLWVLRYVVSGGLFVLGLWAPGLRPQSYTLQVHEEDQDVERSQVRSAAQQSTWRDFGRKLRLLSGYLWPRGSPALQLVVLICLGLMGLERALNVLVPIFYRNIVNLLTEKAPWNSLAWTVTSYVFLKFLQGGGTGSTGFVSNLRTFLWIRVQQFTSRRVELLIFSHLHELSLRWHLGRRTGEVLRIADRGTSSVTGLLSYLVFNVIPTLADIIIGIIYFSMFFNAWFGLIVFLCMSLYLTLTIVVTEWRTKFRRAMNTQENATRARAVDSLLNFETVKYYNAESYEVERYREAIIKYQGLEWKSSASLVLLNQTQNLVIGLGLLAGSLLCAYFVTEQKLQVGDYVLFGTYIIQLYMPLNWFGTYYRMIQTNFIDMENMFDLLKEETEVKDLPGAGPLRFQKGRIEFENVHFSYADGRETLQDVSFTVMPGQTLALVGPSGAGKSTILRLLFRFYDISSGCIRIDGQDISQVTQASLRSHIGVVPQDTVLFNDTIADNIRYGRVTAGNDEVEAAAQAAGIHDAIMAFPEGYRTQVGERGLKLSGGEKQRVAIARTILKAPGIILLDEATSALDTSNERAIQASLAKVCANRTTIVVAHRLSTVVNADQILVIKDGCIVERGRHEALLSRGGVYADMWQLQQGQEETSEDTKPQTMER
Sequence of Integrin beta-1 (Homo sapiens) + Integrin alpha-4 (Homo sapiens) (P05556 whole entry, looked up): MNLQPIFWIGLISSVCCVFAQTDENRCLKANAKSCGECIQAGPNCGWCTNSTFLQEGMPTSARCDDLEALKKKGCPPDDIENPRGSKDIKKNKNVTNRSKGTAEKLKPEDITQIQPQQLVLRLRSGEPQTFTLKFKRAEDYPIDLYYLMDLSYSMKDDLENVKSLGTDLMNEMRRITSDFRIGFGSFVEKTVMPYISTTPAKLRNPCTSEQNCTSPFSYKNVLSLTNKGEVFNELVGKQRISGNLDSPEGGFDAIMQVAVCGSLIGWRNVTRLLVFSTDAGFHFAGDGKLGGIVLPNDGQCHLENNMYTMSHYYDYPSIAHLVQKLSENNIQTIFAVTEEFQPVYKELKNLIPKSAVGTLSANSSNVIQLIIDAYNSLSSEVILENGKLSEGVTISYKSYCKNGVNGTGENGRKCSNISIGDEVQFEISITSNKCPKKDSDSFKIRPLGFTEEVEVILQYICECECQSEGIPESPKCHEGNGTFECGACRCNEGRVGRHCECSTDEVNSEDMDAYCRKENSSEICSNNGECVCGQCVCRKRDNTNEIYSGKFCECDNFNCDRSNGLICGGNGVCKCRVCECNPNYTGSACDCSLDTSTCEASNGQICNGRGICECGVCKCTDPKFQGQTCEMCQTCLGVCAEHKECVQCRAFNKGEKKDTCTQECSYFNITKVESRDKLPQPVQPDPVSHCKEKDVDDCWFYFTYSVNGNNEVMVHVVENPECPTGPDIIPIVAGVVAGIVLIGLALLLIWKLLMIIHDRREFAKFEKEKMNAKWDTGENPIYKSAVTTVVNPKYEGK
Sequence of Integrin beta-1 (Homo sapiens) + Integrin alpha-4 (Homo sapiens) (P13612 whole entry, looked up): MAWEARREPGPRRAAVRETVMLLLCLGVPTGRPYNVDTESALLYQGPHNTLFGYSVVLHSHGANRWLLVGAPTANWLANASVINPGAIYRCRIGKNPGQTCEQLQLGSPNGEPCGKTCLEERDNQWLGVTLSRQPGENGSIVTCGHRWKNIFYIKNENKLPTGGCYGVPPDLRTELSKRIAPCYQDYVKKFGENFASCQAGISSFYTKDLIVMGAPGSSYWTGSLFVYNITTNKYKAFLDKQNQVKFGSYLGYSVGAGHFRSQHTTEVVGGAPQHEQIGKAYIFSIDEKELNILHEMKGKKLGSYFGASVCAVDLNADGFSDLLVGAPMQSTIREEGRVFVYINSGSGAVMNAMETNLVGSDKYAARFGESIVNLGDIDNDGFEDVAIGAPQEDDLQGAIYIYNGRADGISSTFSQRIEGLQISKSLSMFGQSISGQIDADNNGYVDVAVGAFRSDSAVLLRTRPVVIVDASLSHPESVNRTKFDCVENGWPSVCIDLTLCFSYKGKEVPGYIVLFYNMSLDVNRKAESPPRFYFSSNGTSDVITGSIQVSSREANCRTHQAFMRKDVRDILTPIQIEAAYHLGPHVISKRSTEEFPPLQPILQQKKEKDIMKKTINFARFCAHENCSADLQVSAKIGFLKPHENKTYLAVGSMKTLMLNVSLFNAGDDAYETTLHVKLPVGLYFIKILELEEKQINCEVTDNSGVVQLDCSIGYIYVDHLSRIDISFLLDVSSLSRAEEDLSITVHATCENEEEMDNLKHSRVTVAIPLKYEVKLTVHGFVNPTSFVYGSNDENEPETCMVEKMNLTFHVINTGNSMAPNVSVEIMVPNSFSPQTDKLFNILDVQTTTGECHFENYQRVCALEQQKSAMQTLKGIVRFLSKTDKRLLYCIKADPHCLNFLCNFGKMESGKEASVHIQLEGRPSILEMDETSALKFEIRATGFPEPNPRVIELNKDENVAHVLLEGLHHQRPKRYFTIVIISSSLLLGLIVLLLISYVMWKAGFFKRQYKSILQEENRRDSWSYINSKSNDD
Sequence of AP-2 complex subunit beta (Homo sapiens) (P63010 whole entry, looked up, the tested form may be a part, one chain of several): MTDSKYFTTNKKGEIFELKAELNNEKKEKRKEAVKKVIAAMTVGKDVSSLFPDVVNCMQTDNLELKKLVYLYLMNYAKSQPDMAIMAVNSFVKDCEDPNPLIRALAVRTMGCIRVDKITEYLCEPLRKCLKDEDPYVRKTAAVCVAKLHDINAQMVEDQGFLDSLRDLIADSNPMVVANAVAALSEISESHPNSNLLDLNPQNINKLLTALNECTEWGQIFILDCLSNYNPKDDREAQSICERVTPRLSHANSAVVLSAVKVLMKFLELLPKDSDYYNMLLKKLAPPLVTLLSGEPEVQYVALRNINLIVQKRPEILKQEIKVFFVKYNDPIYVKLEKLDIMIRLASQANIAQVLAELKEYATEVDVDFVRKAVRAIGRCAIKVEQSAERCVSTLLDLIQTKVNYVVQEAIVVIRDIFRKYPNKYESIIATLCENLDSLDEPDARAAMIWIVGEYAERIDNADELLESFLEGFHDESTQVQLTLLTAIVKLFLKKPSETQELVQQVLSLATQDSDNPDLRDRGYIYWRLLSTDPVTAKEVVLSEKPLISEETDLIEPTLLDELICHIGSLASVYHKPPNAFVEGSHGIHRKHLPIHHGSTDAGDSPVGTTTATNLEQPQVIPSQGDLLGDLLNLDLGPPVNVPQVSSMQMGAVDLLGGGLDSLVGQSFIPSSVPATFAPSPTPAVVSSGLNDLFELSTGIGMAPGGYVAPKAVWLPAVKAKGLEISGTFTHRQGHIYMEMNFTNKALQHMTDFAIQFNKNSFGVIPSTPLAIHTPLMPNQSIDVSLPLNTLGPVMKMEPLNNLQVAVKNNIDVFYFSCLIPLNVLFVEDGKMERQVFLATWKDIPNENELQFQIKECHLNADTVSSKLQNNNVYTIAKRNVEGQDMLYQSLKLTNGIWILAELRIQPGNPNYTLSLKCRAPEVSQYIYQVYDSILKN
Sequence of Beta-2 adrenergic receptor (Homo sapiens) (P07550 whole entry, looked up): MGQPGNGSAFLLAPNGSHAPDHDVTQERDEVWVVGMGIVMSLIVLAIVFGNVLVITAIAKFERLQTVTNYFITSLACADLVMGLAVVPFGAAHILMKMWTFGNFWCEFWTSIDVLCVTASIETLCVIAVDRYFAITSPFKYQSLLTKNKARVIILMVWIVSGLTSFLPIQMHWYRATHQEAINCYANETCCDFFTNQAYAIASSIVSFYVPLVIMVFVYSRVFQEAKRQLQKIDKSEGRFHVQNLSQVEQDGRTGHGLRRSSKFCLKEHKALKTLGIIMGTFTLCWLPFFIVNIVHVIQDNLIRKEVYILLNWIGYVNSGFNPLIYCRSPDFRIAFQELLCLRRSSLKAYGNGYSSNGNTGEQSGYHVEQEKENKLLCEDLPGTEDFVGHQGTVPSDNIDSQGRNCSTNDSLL

`Cn1c(Oc2ccc3c(c2)OCO3)nc2c1c(=O)n(Cc1ccccc1)c(=O)n2C`: the percent of DMSO control GFP in [1] was 98.7% (inactive). Besides, the GFP response vs DMSO in assay [2] was 102% (inactive); in assay [4] it was 104% (inactive). The percent response of DMSO control in assay [3] is 94.4% (inactive). The GFP response, % of DMSO in assay [5] is 109% (inactive). The double positive events in assay [6] was determined as 60.5%. Also, the vesicle binding response in assay [6] is 189% (inactive). Besides, the inhibition in assay [7] is -5.38% (inactive); in [11], 3.83% (inactive); in assay [15], 5% (inactive). Also, the superoxide response (% of plate) in assay [8] was 116% (inactive). Further, the aptamer binding inhibition in [9] was 8% (inactive). The response was -26.9% (inactive) in assay [10] and -0.9% (inactive) in assay [12]. In addition, in [13], the binding (% of control) is 97.8% (inactive). The efflux inhibition (fraction of control) in assay [14] is 0.04 (inactive). Also, in assay [16], the differentiation response is -4.99% (inactive).
`CCn1c(SCC(=O)c2ccccc2)nc2ccccc2c1=O`: the percent of DMSO control GFP in assay [1] was 103% (inactive). The GFP response vs DMSO is 108% (inactive) in [2] and 115% (inactive) in assay [4]. Moreover, the percent response of DMSO control in [3] is 99.7% (inactive). Moreover, the GFP response, % of DMSO in [5] is 104% (inactive). Moreover, in assay [6], the double positive events is 60.3%. Moreover, the vesicle binding response in assay [6] is 176% (inactive). Also, the inhibition in assay [7] is -18.5% (inactive); in assay [11], 9.92% (inactive); in assay [15], 9% (inactive). For the same molecule, the superoxide response (% of plate) in [8] is 110% (inactive). In addition, the aptamer binding inhibition in assay [9] was -1% (inactive). Moreover, the figures for the response in assay [10] and in assay [12] were 0.7% (inactive) and -1.15% (inactive), respectively. Besides, in assay [13], the binding (% of control) is 99.6% (inactive). The efflux inhibition (fraction of control) in assay [14] is 0.53 (active). Moreover, the differentiation response in [16] is -14.8% (inactive).
`CC(=O)Nc1ccccc1C(=O)C(=O)Nc1ccccc1`: the percent of DMSO control GFP in assay [1] is 99.1% (inactive). Further, the GFP response vs DMSO was 99.6% (inactive) in assay [2] and 114% (inactive) in assay [4]. Also, the percent response of DMSO control in assay [3] is 99.6% (inactive). The GFP response, % of DMSO in assay [5] was 97.5% (inactive). The molecule further came in with a double positive events in [6] of 60.9%. The vesicle binding response in assay [6] is 83.6% (inactive). For the same molecule, the inhibition in assay [7] is 6.4% (inactive); in assay [11] it was 35.2% (inactive); in [15], 2% (inactive). The superoxide response (% of plate) in assay [8] was 102% (inactive). Besides, in assay [9], the aptamer binding inhibition is 1% (inactive). Further, the response was -12.9% (inactive) in assay [10] and -3.86% (inactive) in [12]. Besides, the binding (% of control) in [13] is 95.3% (inactive). The efflux inhibition (fraction of control) in assay [14] was -0.35 (inactive). Besides, the differentiation response in [16] is 29.6% (inactive).
With `CC12CCC(C(=O)N3CCc4ccccc43)(CC1=O)C2(C)C` (stereo not drawn), in assay [1], the percent of DMSO control GFP was 101% (inactive). Besides, the GFP response vs DMSO is 102% (inactive) in assay [2] and 95.9% (inactive) in [4]. Further, the percent response of DMSO control in assay [3] was 97.6% (inactive). Also, the GFP response, % of DMSO in assay [5] is 91.2% (inactive). The double positive events in assay [6] is 60.3%. The vesicle binding response in assay [6] is 115% (inactive). Besides, the inhibition in [7] is -2.43% (inactive); in [11] it was 5.6% (inactive); in assay [15] it was 4% (inactive). Moreover, the superoxide response (% of plate) in [8] is 108% (inactive). Moreover, the aptamer binding inhibition in assay [9] is 13% (inactive). For the same molecule, the response is -16.3% (inactive) in assay [10] and 2.72% (inactive) in [12]. Besides, in assay [13], the binding (% of control) is 102% (inactive). Moreover, in [14], the efflux inhibition (fraction of control) was -0.24 (inactive). Further, the differentiation response in assay [16] is -10.4% (inactive).

One may read the inhibition as the change of the read-out against control, counted positive when it falls.
